Screens from PubChem.
TDP1 block = TDP1 (human) enzyme inhibition; Q9NUW8; Potency, µM (top dose mostly 130 µM), inactives show at the highest dose activity change, negative = inhibition, actives largely listed as inhibitors; actives 0.28% (n = 350,000); recombinant TDP1, AlphaScreen DNA substrate cleavage; note: potency is the fitted concentration of half-maximal effect; % is set by controls: 0 for no effect and ±100 for the full control effect; nearly all actives have a fitted effect of over 40% in size
Target sequence (Q9NUW8 whole entry, looked up): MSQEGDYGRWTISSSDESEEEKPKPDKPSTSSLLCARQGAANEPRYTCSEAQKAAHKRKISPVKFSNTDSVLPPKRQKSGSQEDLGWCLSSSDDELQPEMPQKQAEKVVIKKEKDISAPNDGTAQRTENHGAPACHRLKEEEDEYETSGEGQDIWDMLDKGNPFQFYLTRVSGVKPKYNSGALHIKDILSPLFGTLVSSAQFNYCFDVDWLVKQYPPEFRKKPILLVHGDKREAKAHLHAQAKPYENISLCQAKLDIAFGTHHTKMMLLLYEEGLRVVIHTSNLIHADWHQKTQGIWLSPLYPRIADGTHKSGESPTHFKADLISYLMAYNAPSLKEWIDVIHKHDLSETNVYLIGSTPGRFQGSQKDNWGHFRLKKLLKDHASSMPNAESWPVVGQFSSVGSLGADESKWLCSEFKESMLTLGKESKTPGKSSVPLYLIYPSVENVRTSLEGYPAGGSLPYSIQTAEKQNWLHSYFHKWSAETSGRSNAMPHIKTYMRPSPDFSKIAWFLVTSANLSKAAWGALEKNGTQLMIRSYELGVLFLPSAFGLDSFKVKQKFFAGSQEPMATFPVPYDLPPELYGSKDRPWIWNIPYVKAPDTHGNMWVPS
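Tdp1 1 nM final; 15 min RT w/ cpd; substrate 15 nM, 5 min; beads 10 ug/ml, 10 min; AlphaScreen read. Neg ctrl: no enzyme.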
DT40 TDP1 CPT = growth inhibition of DT40 Tdp1-/-;hTDP1 cells with camptothecin (screen for TDP1 inhibitors) | chicken DT40 Tdp1-/-;hTDP1 cells + 20 nM CPT, ATP luminescence, 48 h | Potency, µM (top dose mostly 46.2 µM), for inactives: at the top dose activity change, negative = growth inhibition, actives largely listed as inhibitors | actives 12% (n = 420,000) | AID 686979; note: potency is the fitted concentration of half-maximal effect; % is set by controls: 0 for no effect and ±100 for the full control effect; nearly all actives have a fitted effect of over 55% in size
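Cell growth measured by CellTiter-Glo luminescence after a minimum 48 h, 37 C compound exposure with 20 nM CPT in Tdp1-knockout DT40 cells stably expressing hTDP1, seeded 400/well; qHTS titration format.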
TGFb inhibitor = inhibitors of TGF-b signaling; Potency, µM (highest dose often 46.1 µM), for the others: at the top dose activity, negative = inhibition, actives largely listed as inhibitors; actives 1.2% (n = 410,000); HepG2 CAGA-GFP TGF-b/SMAD3 reporter, GFP fluorescence, 18 h; TGF-beta stimulated, 500 pg/mL final; note: potency is the fitted concentration of half-maximal effect; % is set by controls: 0 for no effect and ±100 for the full control effect; nearly all actives have a fitted effect of over 65% in size
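Inhibition of TGF-beta-driven CAGA-GFP reporter expression in HEPG2 cells is measured by cellular GFP fluorescence after 18 h stimulation with 500 pg/mL recombinant TGF-beta in 1% FBS medium at 37 degrees C.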
TDP1 cell noCPT = qHTS for Inhibitors of human tyrosyl-DNA phosphodiesterase 1 (TDP1): qHTS in cells in absence of CPT. actives 15% (n = 420,000). Potency, µM (top dose mostly 46.2 µM), without a hit: at the top dose activity change, negative = growth inhibition, hits mostly inhibitors. DT40 Tdp1-/- hTDP1 cells, no CPT, ATP luminescence, 48 h. AID 686978, 2013; note: potency is the fitted concentration of half-maximal effect; % is set by controls: 0 for no effect and ±100 for the full control effect; nearly all actives have a fitted effect of over 55% in size
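Seeded 400 DT40-hTDP1 cells/well (vehicle DMSO, no 20 nM CPT); pinned compounds; ≥48 hr at 37 °C; CellTiter-Glo luminescence as viability measure.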
HepG2 viability = kills HepG2 cells in TGF-b inhibitor counter-screen | HepG2 CAGA-GFP viability, ATP luminescence, 18 h | Potency, µM (doses to about 46.1 µM), inactives show at the top dose activity change, negative = cytotoxicity, usual class: cytotoxic | actives 0.76% (n = 410,000) | AID 588856; note: potency is the fitted concentration of half-maximal effect
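HepG2 CAGA-GFP cells (1000/well, DMEM with 1% FBS) received compound, then TGF-beta at 500 pg/mL final, and were incubated 18 hours at 37 degrees C. Viability was read by CellTiter-Glo luminescence. Media-only wells were set as complete cell-killing and DMSO as no toxicity.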
IL1B secr inh = blocks inflammasome-driven IL-1 beta release. THP-1 LPS/ATP IL-1B secretion, AlphaLISA, 16 h; active compounds read low. activity change, % at 57.5 µM. actives 4.7% (n = 360,000). AID 743279; in the data active = activity change below about -50%; inconclusive = mostly about -30% to -49%; note: % is set by controls: 0 for no effect and ±100 for the full control effect
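Secreted IL-1B measured by AlphaLISA bead assay after 16 h compound exposure of THP-1 cells; compounds (final up to 57.5 uM) added 1 h before LPS (250 ng/mL) and ATP (1.25 mM) stimulation; lower signal means less secretion.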
* hit, by the source's call; ? = inconclusive; nt = not tested or not shown; [ ] = remark or other dose. A selection: hits, their analogues and other compounds. The true share with any hit is near 19%. Unless noted, calls come from the whole dose curve; as a rule, active = well fitted curve in the direction sought with a large enough effect; inconclusive = small, poorly fitted or top-dose-only effect, or another doubt; inactive = no such curve, though single readings can be large; an effect the other way counts as inactive or inconclusive.

SMILES	TDP1 block	DT40 TDP1 CPT	TGFb inhibitor	TDP1 cell noCPT	HepG2 viability	IL1B secr inh
Cc1ccc(NC(=O)N2CCN(C(=O)c3ccco3)CC2)cc1Cl	1%	-20%	-15%	?	-26%	3
O=C(CCNS(=O)(=O)c1ccccc1)Nc1ccccc1	2%	5%	-9%	12%	-6%	10
O=C(CN1C=NS(=O)(=O)c2ccccc21)Nc1ccc(Br)cc1	6%	2%	8%	?	-11%	nt
Cc1cc(N2CCN(c3ccc(F)cc3)CC2)n2nc(-c3ccc(Cl)cc3)nc2n1	-7%	-2%	?	2%	-1%	nt
CSCC[C@H](NC(=O)N1CCn2c1nc1ccccc12)C(=O)N1CCCCC1	4%	-19%	3%	-2%	1%	-1
COc1c(O)c(O)cc2c1oc1c3cc(C)ccc3oc(=O)c21	10%	nt	nt	nt	nt	nt
COc1ccc(NC(=O)c2c(C)oc3ccc(O)c(CN4CCCC(C)C4)c23)cc1 (centres undefined)	2%	26µM*	?	?	-37%	nt
CCOC(=O)C(CCc1ccccn1)c1ccccc1 (centres undefined)	nt	?	-8%	?	-7%	-1
Cc1sc2ncnc(N3CCN(Cc4ccccc4)CC3)c2c1-c1ccc(F)cc1	11%	?	1%	?	1%	-55*
C/C(=C\C(=S)Nc1ccccc1)Nc1cccc2ccccc12	12%	?	?	23µM*	-26%	-7
Cc1cccc(C(=O)NCC(c2ccco2)N2CCc3ccccc32)c1 (centres undefined)	nt	?	0%	15µM*	1%	-58*
COc1ccc(NC(=O)c2c(C)oc3ccc(O)c(CN4CCN(C)CC4)c23)cc1Cl	7%	16µM*	?	18µM*	-48%	nt
CC1CCc2nc3ncn(CC(=O)Nc4cccc(C#N)c4)c(=O)c3cc2C1 (centres undefined)	7%	-20%	-4%	?	-4%	nt
O=C1CCC[C@@H]2C[C@@]3(C[C@@H]4CCN1[C@H]24)Nc1cc([N+](=O)[O-])ccc1NC3=NCc1ccccc1	nt	?	4%	?	50%	nt
CC(=O)Nc1ccc(NC(=O)Cn2cc3c(n2)CCCCC3)cc1	5%	-1%	-2%	-3%	7%	nt
COC(=O)c1scc(-c2ccc(C)cc2)c1S(=O)(=O)N1CCN(c2ccc(F)cc2)CC1	5%	8.2µM*	?	1.8µM*	-17%	nt
COc1cccc(OC)c1NC(=O)CN1CCN(C)CC1	nt	-10%	-4%	-17%	2%	-3
COc1cccc(-n2c(=O)c3sc4ccccc4c3n(CC(=O)Nc3cccc(Cl)c3)c2=O)c1	9%	15%	7.9µM*	-21%	-5%	nt
C=CCNC(=O)/C(C#N)=C/c1ccc(OS(=O)(=O)c2ccc(C)cc2)c(OC)c1	3%	?	?	?	-70%	-79*
COC(=O)N/N=C/c1ccc(OS(=O)(=O)c2ccc(C)cc2)c(OC)c1	-3%	-19%	-1%	?	-17%	-72*
COc1ccc(C(=O)c2cn(Cc3cccc(C)c3)c3cc4c(cc3c2=O)OCCO4)cc1OC	7%	?	?	21µM*	-22%	nt
OCC[C@@H]1C[C@H](O)[C@@H](O)[C@]2(OCCc3cc(Cl)ccc32)O1	nt	-14%	-4%	1%	-5%	-14
CC(C)N=c1scc(-c2ccco2)n1/N=C/c1ccc(O)c(O)c1	11%	1.6µM*	?	1.5µM*	-64%	-13
CCOc1ccc(CCNC(=O)Cn2nc(CC)n3c(cc4ccccc43)c2=O)cc1	-1%	-20%	-20%	?	-14%	nt
C#CCNC(=O)C1=C[C@@H](c2ccc(C#C)cc2)[C@H](CCCO)[C@@H](OCC)O1	4%	-24%	-2%	-22%	-1%	1
SMILES	TDP1 block	DT40 TDP1 CPT	TGFb inhibitor	TDP1 cell noCPT	HepG2 viability	IL1B secr inh
O=c1c2ccccc2nc(COc2ccccc2)n1/N=C/c1cn[nH]c1-c1ccccc1	3%	21µM*	-2%	16µM*	-34%	-9
CCc1ccccc1C1C(=O)c2ccccc2C1=O	nt	-3%	5%	-35%	-30%	-13
CCCCN1CC(c2nc3ccccc3n2CCCCOc2cccc(C)c2C)CC1=O (centres undefined)	9%	?	?	21µM*	11µM*	nt
CC1(C(=O)NCc2ccc3c(c2)OCO3)CCN1C(=O)CCc1ccc(Cl)cc1Cl (centres undefined)	nt	21µM*	-2%	15µM*	-1%	-15
O=C(COc1ccccc1)Nc1nc(-c2ccncc2)cs1	4%	21µM*	4%	16µM*	-62%	37
Cc1csc(N(C(=O)c2cccc(S(=O)(=O)N3CCCC3)c2)c2ccccc2)n1	2%	21µM*	-33%	18µM*	8%	8
NC(c1ccccc1)c1csc(Nc2ccc(C(=O)NCCO)cc2)n1 (centres undefined)	nt	?	16%	?	-17%	18
COc1ccc2nc(/C=N/NC(=O)CCCCCNC(=O)OC(C)(C)C)ccc2c1	3%	21µM*	0%	18µM*	5%	-5
Cc1coc2c1c(C)cc1oc(=O)cc(C)c12	-6%	19%	-2%	6%	-10%	nt
CCc1ccc(C(=O)C[N+]2(C)CCOCC2)cc1	nt	-7%	15%	-8%	-18%	nt
CC(=O)Nc1ccc(-c2csc(NC(=O)CCNC(=O)c3ccco3)n2)cc1	4%	-26%	3%	?	-6%	-17
COC(=O)c1cccc(NC(=O)c2nn(C)c(=O)c3ccccc23)c1	-7%	23µM*	-3%	8.2µM*	-6%	31
